Reference: PubChem BioAssay (NCATS)
Several values for one entry are separate records, joined by “and”; a condition that tells them apart may be missing. Identical values can stand only once. Inconclusive results are not listed. Values without a mark were called inactive. Activity calls are given as the source filed them. The call rests on the fitted dose curve; in most records, active means well fitted inhibition curve with a large enough effect in the signal ratio, with a control signal flat (not every such curve was filed as active); inconclusive means small, poorly fitted or top-dose-only effect, or effect the other way, or a change in a side signal; inactive means no such curve, though single readings can be large or run the other way; the % refers to the signal ratio.

Molecular target: Retinoic acid receptor RXR-alpha (Homo sapiens) (UniProt P19793)
Sequence (P19793 whole entry, looked up): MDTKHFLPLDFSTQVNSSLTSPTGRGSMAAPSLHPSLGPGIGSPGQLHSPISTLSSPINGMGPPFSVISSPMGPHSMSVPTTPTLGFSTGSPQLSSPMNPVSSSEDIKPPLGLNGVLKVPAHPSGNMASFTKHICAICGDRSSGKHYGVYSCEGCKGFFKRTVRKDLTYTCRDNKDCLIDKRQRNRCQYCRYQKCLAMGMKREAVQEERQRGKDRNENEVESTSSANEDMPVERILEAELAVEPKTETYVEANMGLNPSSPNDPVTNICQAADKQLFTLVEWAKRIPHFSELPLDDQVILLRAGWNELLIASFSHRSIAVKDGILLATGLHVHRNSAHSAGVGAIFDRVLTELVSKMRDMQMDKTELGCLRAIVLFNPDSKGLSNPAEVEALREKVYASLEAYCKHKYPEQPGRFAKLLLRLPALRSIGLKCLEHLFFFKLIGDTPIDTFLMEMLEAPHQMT
Assay: qHTS assay for small molecule antagonists of retinoid X receptor alpha signaling (AID 588546)
Conditions: HEK293T RXRa-UAS-bla, beta-lactamase ratio, antagonist mode
Text: NIH Chemical Genomics Center [NCGC] U.S. Environmental Protection Agency [EPA] National Institutes of Environmental Health Sciences [NIEHS] National Toxicology Program [NTP] NCGC Assay Overview The Retinoid X receptor (RXR), a nuclear hormone receptor is expressed in liver, spleen, placenta, epidermis, central nervous system. These receptors are able to form homo and heterodimers with other nuclear receptors and due to this heterodimerizing ability, RXR functions as master regulators producing diverse physiological effects. Three subtypes of RXR exist; alpha, beta and gamma. Retinoid X receptor alpha (RXR-alpha) has potential roles in metabolic signaling pathways, skin alopecia, dermal cysts, cardiac development, insulin sensitization etc. Therefore screening environmental chemicals on RXR-alpha signaling can be used for the studies focused on such therapeutic applications.
NCGC Assay Protocol Summary Using a beta-lactamase reporter-gene under control of Retinoid X receptor--alpha (RXR-alpha) response element, a cell-based assay [GeneBLAzer (RXR-alpha -UAS-bla assay developed by Invitrogen] was used to measure RXR-alpha ligands signaling. GeneBLAzer RXR-alpha -UAS-bla HEK293T cells were used with assay medium containing 2% charcoal-stripped FBS. The assay was performed in clear bottom black Greiner 1536-well plates. Library compounds were measured for their ability to inhibit the reporter gene activity. Compounds were screened in a titration series in 1536-well format. The fluorescence intensity (405 nm excitation, 460/530 nm emission) was measured using an EnVision plate reader. Data was normalized relative to 9-cis-retinoic acid control (500 nM, 100%), and DMSO only wells (basal, 0%). Concentration-response titration points for each compound were fitted to the Hill equation yielding concentrations of half-maximal inhibition (IC50) and maximal response (efficacy) values. qHTS protocol for RXR-alpha beta-lactamase assay in antagonist mode [Step] [Parameter] [Value] [Description] 1. Reagent; 5 uL; 2500 cells/well 2. Incubation; 37 C for 4 hrs 3. Compounds; 23 nL; 0.59 nM to 92 uM 4. Controls (DMSO); 23 nL 5. Agonist (Stimulator); 1uL; 9-cis-retinoic acid at 500 nM and 100 nM final concentrations 6. Incubation; 37 C for 18 hrs 7. Detection reagent; 1 uL of CCF4-dye 8. Incubation; RT for 2 hrs 9. Detection; Fluorescence; Envision plate reader
On the % scale 0 is the no-effect control and ±100 the full control effect.

| Compound | max response | Potency |
| --- | --- | --- |
| Nc1nc(N)nc(N)n1 | -7.03% | – |
| CN(C)P(=O)(N(C)C)N(C)C | -0.0212% | – |
| O=C1NCCN1Cc1ccc(Cl)nc1 | -5.19% | – |
| C=CCC1=C(C)[C@@H](OC(=O)[C@@H]2[C@@H](C=C(C)C)C2(C)C)CC1=O | -11.9% | – |
| CCCCCCCCCCCCN(C)C | -14.3% | – |
| S=C([S-])NCCNC(=S)[S-].[Zn+2] | 15.4% and -59.9% | – |
| Cc1c(COC(=O)C2C(/C=C(\Cl)C(F)(F)F)C2(C)C)cccc1-c1ccccc1 (stereo not given) | -11.6% | – |
| CC1(C)CON(Cc2ccccc2Cl)C1=O | -4.63% | – |
| CNC(=O)/C=C(\C)OP(=O)(OC)OC | -15.9% | – |
| COc1nc(C)nc(NC(=O)NS(=O)(=O)c2ccccc2Cl)n1 | -1.72% | – |
| O=C(NC(=O)c1c(F)cccc1F)Nc1ccc(OC(F)(F)C(F)OC(F)(F)F)c(Cl)c1 (stereo not given) | -13% | – |
| C=CC(=O)OCC(CO)(COC(=O)C=C)COC(=O)C=C | – | 5.62 µM (active) |
| CCOP(=O)(OCC)Oc1cc(C)nc(C(C)C)n1 | 18.7% | – |
| N#CN=C1SCCN1Cc1ccc(Cl)nc1 | -3.64% | – |
| Clc1ccc([C@@]2(Cn3cncn3)C[C@H](Br)CO2)c(Cl)c1 | -7.83% | – |
| O=C1c2ccccc2C(=O)C1C(=O)C(c1ccccc1)c1ccc(Cl)cc1 (stereo not given) | 36.5% | – |
| CC(C)CCCCCCOC(=O)c1ccccc1C(=O)OCCCCCCC(C)C | -4.29% | – |
| CCOP(=S)(S)OCC | -16.6% | – |
| C=CC(=O)OCC(CC)(COC(=O)C=C)COC(=O)C=C | – | 44.7 µM (active) |
| c1cc2c3c(cccc3c1)CC2 | -3.28% | – |

| Compound | max response | Potency |
| --- | --- | --- |
| CNC(=O)Oc1cccc(N=CN(C)C)c1 | 10.6% | – |
| COc1cnc(OC)n2nc(NS(=O)(=O)c3c(OCC(F)F)cccc3C(F)(F)F)nc12 | -13.9% | – |
| CCOC1Oc2ccc(OS(C)(=O)=O)cc2C1(C)C (stereo not given) | -7.44% | – |
| O=[As](O)(O)O | -6.13% | – |
| CCOP(=S)(OCC)Oc1nc(Cl)n(C(C)C)n1 | 14.2% | – |
| O=C(O)COc1ccc(Cl)cc1 | -13.3% | – |
| CCSC(C)CC1CC(=O)C(/C(CC)=N/OC/C=C/Cl)=C(O)C1 (stereo not given) | 0.139% | – |
| CCOP(=O)(OCC)SCSC(C)(C)C | -1.69% | – |
| Nc1ccccc1C(=O)OCCc1ccccc1 | -9.65% | – |
| CS(=O)(=O)c1cc(C(F)(F)F)ccc1C(=O)c1cnoc1C1CC1 | -4.05% | – |
| Brc1c(Br)c(Br)c(Br)c(Br)c1Br | 0.275% | – |
| FC(F)(F)c1ccc(OCCCOc2c(Cl)cc(OCC=C(Cl)Cl)cc2Cl)nc1 | 3.21% | – |
| FC(F)C(F)(F)OCC(Cn1cncn1)c1ccc(Cl)cc1Cl (stereo not given) | 4.82% | – |
| C=C(C)C(=O)OCC(CC)CCCC (stereo not given) | -2.17% | – |
| CC(Oc1cc(Cl)c(Cl)cc1Cl)C(=O)O (stereo not given) | 1.54% | – |
| Cc1ccccc1C(=O)Nc1cccc(OC(C)C)c1 | -11.3% | – |
| CC(C)=CC1C(C(=O)OCc2coc(Cc3ccccc3)c2)C1(C)C (stereo not given) | 3.05% | – |
| CCOP(=O)(SC(C)CC)N1CCSC1=O (stereo not given) | 14.8% | – |
| COc1cccc(C(=O)NN(C(=O)c2cc(C)cc(C)c2)C(C)(C)C)c1C | -0.788% | – |
| Cc1cc(Cl)ccc1N=CN(C)C | -16.2% | – |
